Drawing on PubChem BioAssay AID504697 (The Scripps Research Institute Molecular Screening Center, 2011), this text covers EC50 for 15 molecules.

Active and inactive are the calls of the source.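 How the source made its calls: active means EC50 at or below 10 µM; inactive means EC50 above 10 µM.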

This assay in a line: fluorescence interference artefacts, compound only, dose response, artefact control for cardiac thin filament activator project, biochemical, no RTF in test wells (AID 504697).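 Further: emission near 535 nm under roughly 485 nm excitation as for IANBD.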 The note with it: compound-only fluorescence in RTF assay buffer with Ca2+ (no RTF in test wells), artifact counterscreen. Background: Counterscreens check selectivity or assay interference.
One may read the EC50 as the concentration that produces a half-maximal response. For `O=C(CSc1nnc(COc2ccccc2)o1)N1CCN(c2ccccc2)CC1`, the EC50 is > 71.5 µM (inactive).

Turning to `O=C(NCc1ccc(Cl)cc1)C1CCN(c2cnccn2)CC1`, the EC50 was > 71.4 µM (inactive).

As to `Cc1cc(/C=C2/C(=O)N(C)C(=S)N2C)ccc1N1CCCC1`, the EC50 was 28.8 µM (inactive).

With `CCC[C@@H](CN1CCC[C@H]1CN1C(N)=NC[C@@H]1Cc1ccccc1)N1C[C@@H](Cc2ccccc2)N(CCCC2CCCC2)C1=N`, the EC50 was > 71.4 µM (inactive).

Take `CC1=CC(=C(C#N)C#N)C=C(C)N1Cc1ccc(Cl)cc1`: the EC50 was > 71.5 µM (inactive).

Turning to `Fc1ccc(CNC(=S)NCc2ccc(F)cc2)cc1`, the EC50 is > 71.5 µM (inactive).

Take `CN(C)NC(=O)c1ccc([N+](=O)[O-])s1`: the EC50 was > 71.4 µM (inactive).

Regarding `N#Cc1ccc(S(=O)(=O)NC2CCCCNC2=O)cc1` (stereo not given), the EC50 was > 71.4 µM (inactive).

Take `CC(=O)Nc1ccc(N=Cc2nc(-c3ccc(C)cc3)oc2O)cc1`: the EC50 is 20 µM (inactive).

With `c1ccc(Cn2c(-c3ccccc3)nc3nc4ccccc4nc32)cc1`, the EC50 is > 71.5 µM (inactive).

As to `Cc1cc(S(=O)(=O)N2CCCC(C(=O)Nc3ccc(C(=O)O)cc3)C2)ccc1Cl` (stereo not given), the EC50 was > 71.5 µM (inactive).

In the case of `O=C(Nc1ccccc1-c1ccccc1)c1ccc(Cl)c([N+](=O)[O-])c1`, the EC50 is > 71.5 µM (inactive).

In the case of `Cc1ccnc(N/C=C(\C#N)c2nc(-c3cccc(Br)c3)cs2)c1`, the EC50 was 1.59 µM (active).

With `Fc1ccc(-c2nnc(-c3ccc(Cl)cc3Cl)o2)cc1`, the EC50 is > 71.5 µM (inactive).

For the molecule `COc1ccc2nc(C)c3cc(C)oc3c2c1`, the EC50 was > 71.4 µM (inactive).
